In PubChem BioAssay AID1159580 (chemical genetic matrix, 2015):
Where “and” joins values, the source holds several entries; their conditions need not be identical. Identical values can stand only once. Among all 5,500 compounds or so, about 2,000 (36%) were called active. Inconclusive results (about 18%) are left out. No stated cut-off is given here; in the data, active means normalized growth mostly below about 0.91 (no sharp cut-off); inconclusive means no clear call, values can overlap the other calls; inactive means mostly above about 0.92. The list shows a part of the results.

Test: chemical genetic growth profiling, strain panel (AID 1159580);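 further: tested at 20 µM; growth read once vehicle control cultures reached saturation at 30 °C; 1 = growth at the plate median or of vehicle wells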
Conditions: S. cerevisiae deletion strains, growth OD

Measured: normalized growth

NCCCCN
inactive: locus YAL013W, strain DEP1, stronger effect = lower value 1.02 | locus YAL040C, strain CLN3, stronger effect = lower value 1.07 | locus YBR021W, strain FUR4, stronger effect = lower value 1.02 | locus YBR229C, strain ROT2, stronger effect = lower value 1 | locus YCL029C, strain bik1, stronger effect = lower value 0.99 | locus YCL061C, strain MRC1 (second series), stronger effect = lower value 0.999 | locus YDL035C, strain GPR1, stronger effect = lower value 1.04 | locus YDL074C, strain BRE1, stronger effect = lower value 1.01 | locus YDL101C, strain DUN1, stronger effect = lower value 1.01 | locus YDL185W, strain tfp1, stronger effect = lower value 1.02 | locus YDL192W, strain arf1, stronger effect = lower value 1.01 | locus YDR101C, strain arx1, stronger effect = lower value 0.971 | locus YDR150W, strain NUM1, stronger effect = lower value 1.01 | locus YDR162C, strain NBP2, stronger effect = lower value 1.04 | locus YDR318W, strain mcm21, stronger effect = lower value 1.01 | locus YDR363W, strain ESC2, stronger effect = lower value 1.03 | locus YDR388W, stronger effect = lower value 1.01 | locus YDR502C, strain sam2, stronger effect = lower value 0.994 | locus YEL061C, strain CIN8, stronger effect = lower value 1.01 | locus YER002W, strain NOP16, stronger effect = lower value 1 | locus YER110C, stronger effect = lower value 1.01 | locus YER155C, strain BEM2, stronger effect = lower value 1.01 | locus YER167W, strain BCK2, stronger effect = lower value 1.02 | locus YGL078C, strain dbp3, stronger effect = lower value 0.995 | locus YGL086W, strain mad1, stronger effect = lower value 0.985 | locus YGL248W, strain PDE1, stronger effect = lower value 1 | locus YGR078C, strain PAC10, stronger effect = lower value 0.999 | locus YGR135W, strain pre9, stronger effect = lower value 1.06 | locus YGR229C, strain SMI1, stronger effect = lower value 1.02 and 1.01 | locus YGR252W, strain gcn5, stronger effect = lower value 1.04 | locus YHR030C, strain SLT2, stronger effect = lower value 1 and 0.949 | locus YHR079C, strain IRE1 (second series), stronger effect = lower value 1 | locus YHR079C, strain IRE1, stronger effect = lower value 0.969 | locus YHR094C, strain hxt1, stronger effect = lower value 1.01 | locus YHR129C, strain ARP1, stronger effect = lower value 1.01 | locus YHR200W, strain rpn10, stronger effect = lower value 1 | locus YIL066C, strain RNR3, stronger effect = lower value 1.01 | locus YIL073C, strain SPO22, stronger effect = lower value 1.11 | locus YIL125W, strain kgd1, stronger effect = lower value 0.997 | locus YIR030C, strain dcg1, stronger effect = lower value 0.999 | locus YJL095W, strain BCK1, stronger effect = lower value 1.01 and 0.994 | locus YJL134W, strain LCB3, stronger effect = lower value 1.01 | locus YJL168C, strain set2, stronger effect = lower value 1.01 | locus YJL187C, strain SWE1 (second series), stronger effect = lower value 1.01 | locus YJR043C, strain POL32, stronger effect = lower value 1 | locus YJR066W, strain TOR1, stronger effect = lower value 0.93 | locus YJR075W, strain HOC1, stronger effect = lower value 1.01 | locus YKL009W, strain mrt4, stronger effect = lower value 0.99 | locus YKL068W, stronger effect = lower value 0.999 | locus YKL085W, strain MDH1 (second series), stronger effect = lower value 1 | locus YKL085W, strain MDH1, stronger effect = lower value 1 | locus YKL190W, strain CNB1, stronger effect = lower value 0.999 | locus YKR001C, strain vps1, stronger effect = lower value 1 | locus YLR039C, strain RIC1, stronger effect = lower value 1.05 | locus YLR058C, strain SHM2, stronger effect = lower value 1.01 | locus YLR102C, strain apc9, stronger effect = lower value 1 | locus YLR113W, strain HOG1, stronger effect = lower value 1.01 | locus YLR262C, strain YPT6, stronger effect = lower value 1.06 | locus YLR268W, strain sec22, stronger effect = lower value 0.996 | locus YLR330W, strain CHS5, stronger effect = lower value 1.01 | locus YLR342W, strain FKS1 (second series), stronger effect = lower value 1.07 | locus YLR371W, strain rom2, stronger effect = lower value 1 | locus YLR418C, strain cdc73, stronger effect = lower value 1.03 | locus YML016C, strain PPZ1, stronger effect = lower value 1 | locus YML032C, strain rad52, stronger effect = lower value 0.992 | locus YML124C, strain tub3, stronger effect = lower value 1 | locus YMR078C, strain ctf18, stronger effect = lower value 1 | locus YMR223W, strain ubp8, stronger effect = lower value 1.05 | locus YMR307W, strain GAS1, stronger effect = lower value 1.07 and 1.01 | locus YNL067W, strain RPL9B, stronger effect = lower value 1 | locus YNL128W, strain TEP1, stronger effect = lower value 1.01 | locus YNL153C, strain GIM3, stronger effect = lower value 1 | locus YNL175C, strain NOP13, stronger effect = lower value 1 | locus YNL183C, strain NPR1, stronger effect = lower value 0.961 | locus YNL197C, strain WHI3, stronger effect = lower value 1 | locus YNL224C, strain SQS1, stronger effect = lower value 1 | locus YNL233W, strain BNI4, stronger effect = lower value 1.01 | locus YNL250W, strain rad50, stronger effect = lower value 1.03 | locus YNL271C, strain bni1, stronger effect = lower value 1.01 | locus YNL298W, strain CLA4, stronger effect = lower value 1.01 | locus YNL307C, strain MCK1, stronger effect = lower value 1.02 | locus YNR052C, strain pop2, stronger effect = lower value 1 | locus YOL012C, strain htz1 0.897 | locus YOL147C, strain pex11, stronger effect = lower value 1.01 | locus YOR061W, strain CKA2, stronger effect = lower value 1 | locus YOR069W, strain VPS5, stronger effect = lower value 1.01 | locus YOR083W, strain WHI5 (second series), stronger effect = lower value 1.01 | locus YOR136W, strain idh2, stronger effect = lower value 0.992 | locus YOR144C, strain elg1, stronger effect = lower value 1 | locus YOR184W, strain ser1, stronger effect = lower value 1 | locus YOR231W, strain MKK1, stronger effect = lower value 0.957 | locus YOR316C, strain cot1, stronger effect = lower value 1 | locus YPL055C, strain LGE1, stronger effect = lower value 0.99 | locus YPL241C, strain CIN2, stronger effect = lower value 1.01 | locus YPL256C, strain CLN2, stronger effect = lower value 0.958 | locus YPR119W, strain clb2, stronger effect = lower value 0.994 | locus YPR141C, strain kar3, stronger effect = lower value 1 | locus YPR163C, strain tif3, stronger effect = lower value 1.01 | locus YPR167C, strain met16, stronger effect = lower value 1 | strain wtn01, stronger effect = lower value 0.995
